Compound activity: PubChem, National Center for Advancing Translational Sciences (NCATS)
A selection: hits, their analogues and other compounds. The true share with any hit is near 7.5%.
SMN2 splice up – increases expression of the SMN2 splice variant; HEK293 SMN2-luciferase splicing reporter, luminescence, 30-36 h; Potency, µM (doses to about 46.1 µM), for inactives: at the top dose activity change, positive = activation, actives largely listed as activators; actives 2.8% (n = 210,000); AID 1458; also: % of control where 0% means no effect; nearly all actives have a fitted effect of over 55% in size
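HEK293 cells carry an SMN2 minigene-luciferase reporter in which exon 7 inclusion puts luciferase in frame. Cells were seeded at 2000 cells/well, attached for 10-12 hours, then exposed to compounds for 30-36 hours at 37C before ONE-Glo luminescence.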
Rab9 prom act – activators of Rab9 promoter. Huh7 Rab9 promoter-luciferase reporter, luminescence, 24 h. Potency, µM (highest dose often 9.22 µM), for the others: at the highest dose activation, negative = inhibition, hits mostly activators. actives 2.8% (n = 320,000). AID 485297; also: % of control where 0% means no effect; nearly all actives have a fitted effect of over 60% in size
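Stable Rab9-luc Huh7, 1500 cells/well, 2 h settle; cmpd in DMSO, 24 h, 37 °C/5% CO2; luciferase reagent 10 min RT; luminescence.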
FLuc counter – inhibits or activates purified firefly luciferase, miR-21 counter-screen. P08659. Potency, µM (doses to about 57.5 µM), for the others: top-dose activity change, negative = inhibition, actives largely listed as inhibitors. AID 588342. actives 6.9% (n = 360,000). purified FLuc, Km substrates, luminescence inhibition;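 also: plate controls were vehicle for no effect and reference inhibitor for full effect; nearly all actives have a fitted effect of over 55% in size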
Target sequence (P08659 whole entry, looked up): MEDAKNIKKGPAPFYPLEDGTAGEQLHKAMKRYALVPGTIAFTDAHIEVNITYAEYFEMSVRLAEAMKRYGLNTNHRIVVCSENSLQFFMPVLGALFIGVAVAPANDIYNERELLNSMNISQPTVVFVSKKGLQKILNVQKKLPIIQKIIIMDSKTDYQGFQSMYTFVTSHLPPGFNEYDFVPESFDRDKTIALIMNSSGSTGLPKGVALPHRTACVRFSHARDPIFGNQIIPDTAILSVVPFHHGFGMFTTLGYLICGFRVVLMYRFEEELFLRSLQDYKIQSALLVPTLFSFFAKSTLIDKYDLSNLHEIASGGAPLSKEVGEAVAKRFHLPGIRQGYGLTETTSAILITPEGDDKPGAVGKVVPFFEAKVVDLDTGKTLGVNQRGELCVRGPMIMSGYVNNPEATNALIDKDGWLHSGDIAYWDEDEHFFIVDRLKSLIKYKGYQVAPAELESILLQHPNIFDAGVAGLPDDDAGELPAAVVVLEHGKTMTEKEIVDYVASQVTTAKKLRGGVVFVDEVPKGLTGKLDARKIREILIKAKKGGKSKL
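Biochemical qHTS of compounds, final roughly 60 µM downward over six points, against 10 nM purified firefly luciferase using Km concentrations of substrates (10 uM D-luciferin, 10 uM ATP) in Tris acetate pH 7.5 buffer; luminescence output.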
NPC1 prom act – activators of NPC1 promoter. actives 2.4% (n = 320,000). Potency, µM (series often up to 9.22 µM), inactives show top-dose activation, hits mostly activators. Huh7 NPC1 promoter luciferase reporter, 24 h. AID 485313; also: % of control where 0% means no effect; nearly all actives have a fitted effect of over 60% in size
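Luminescence from an NPC1 promoter-driven luciferase reporter in stably transfected Huh7 cells was measured after 24 h compound treatment at 37 °C, followed by 10 min ambient incubation with luciferase detection reagent.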
KinaseGlo FLuc – blocks Kinase-Glo luciferase, a counter-screen artifact | actives 0.28% (n = 200,000) | Kinase-Glo luciferase, ATP luminescence, 8 min | Potency, µM (series often up to 38.3 µM), inactives show at the top dose activity change, negative = inhibition, usual class: inhibitors; also: % is scaled to controls: 0 for no effect and ±100 for the full control effect; nearly all actives have a fitted effect of over 60% in size
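Substrate mix (final 50 mM imidazole pH 7.2, 50 mM KCl, 7 mM MgCl2, 10 uM ATP, 0.01% Tween 20, 0.05% BSA) plus pin-tool compound, then Kinase-Glo detection mix; 8 min ambient, luminescence read.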
ELG1 genotox – inducers of genotoxicity in HEK293T ELG1-luciferase cells. HEK293T ELG1-luciferase reporter, luminescence, 16 h. Potency, µM (highest dose often 46 µM), without a hit: at the highest dose activity change, positive = activation, usual class: activators. actives 1.3% (n = 330,000); also: % of control where 0% means no effect; nearly all actives have a fitted effect of over 60% in size
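16 hr compound incubation (37 °C, 5% CO2) of HEK293T cells carrying luciferase-tagged ELG1; luciferase then measured by ONE-Glo luminescence after 30 min at RT.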
Active calls of the source: *; ? = inconclusive; · = not tested or not shown; [ ] = remark or other dose. Calls follow the shape of the dose curve; as a rule, active = well fitted curve in the direction sought with a large enough effect; inconclusive = small, poorly fitted or top-dose-only effect, or another doubt; inactive = no such curve, though single readings can be large; an effect the other way counts as inactive or inconclusive. Potency is read from the fitted curve at half-maximal effect.

SMILES	SMN2 splice up	Rab9 prom act	FLuc counter	NPC1 prom act	KinaseGlo FLuc	ELG1 genotox
COc1ccccc1NC(=O)c1ccccc1NC(=O)c1ccccc1	-8%	·	15µM*	·	·	·
Cc1ccccc1OCc1nnc(SCC(=O)Nc2ccc3nc(SCC(=O)Nc4ccccc4)sc3c2)n1C	-33%	-13%	5%	-1%	6%	4%
CNC(C)C#Cc1ccc2oc3cccc(OC)c3c(=O)c2c1 (stereo unspecified)	·	?	15µM*	24%	·	?
COc1cc(/C=N/Nc2ccc(Cl)c(C(=O)O)c2)ccc1OC(=O)c1cccs1	17%	?	24µM*	22%	-1%	11%
CC(C)c1ccc(NC(=O)c2cc(Br)ccc2Br)cc1	4%	14%	?	14%	-2%	3%
O=C(Nc1ccc(C(F)(F)F)cc1)C1CCN(c2cnccn2)CC1	-21%	-4%	0%	-2%	·	-4%
CN(C)c1ccc(N=Nc2nc3ccccc3n2C)cc1	·	?	0.019µM*	28%	·	-14%
O=C(NCCS(=O)(=O)N1CCN(c2ccccc2F)CC1)c1cccc(Br)c1	·	-4%	1%	0%	·	-5%
CN(C)/C=C1\SC(=S)N(c2ccc(F)cc2)C1=O	·	20%	-15%	10%	·	12%
Cc1ccsc1/C=N/Nc1cccc(C(=O)O)c1	0.1µM*	0.0032µM*	0.11µM*	3.2µM*	-26%	?
COCCN(C(=O)COC(=O)c1sccc1C)c1c(N)n(Cc2ccccc2)c(=O)[nH]c1=O	·	-3%	1%	1%	·	-4%
C[C@@H](O)CNC(C)(C)CC(=O)N[C@@H]1CCc2ccccc2N(Cc2ccc(-c3ccccc3-c3nn[nH]n3)cc2)C1=O	·	·	·	·	-1%[39.9 µM]	·
COc1ccc(Cl)cc1NC(=O)c1nc2nc(C)cc(C(F)F)n2n1	-9%	-6%	3%	2%	0%	-1%
Cc1csc2nc(COC(=O)c3cccc(NC(=O)COc4ccccc4Cl)c3)cc(=O)n12	·	·	1.2µM*	·	·	·
CNc1nc(-c2ccc3c(c2)CCN3C(=O)c2ccccc2F)cs1	13µM*	0.56µM*	1.5µM*	1.6µM*	-15%	?
Cc1ccc(NC(=O)C2COc3ccccc3O2)cc1 (stereo unspecified)	·	3.5µM*	24µM*	2.8µM*	·	?
CCOc1cc(S(=O)(=O)N2CCN(Cc3ccccc3)CC2)ccc1Br	-18%	·	-7%	·	1%	·
COc1cccc2sc(NNC(=O)COc3ccccc3)nc12	5%	-1%	-1%	4%	-1%	-2%
Cc1ccccc1Nc1nc(N)nc(COC(=O)C2CCCCC2)n1	13%	13%	15µM*	-1%	-6%	12%
O=C(N/N=C/c1ccc2cccc(OCc3ccccc3)c2n1)c1ccc(Cl)cc1	-4%	4%	6.7µM*	6%	0%	-10%
Cc1ccc(/C(N)=N/OC(=O)c2ccc3ccccc3c2)cc1	·	?	6.7µM*	?	·	?
O=C(NCc1cccs1)c1ccc(CS(=O)Cc2cccc(Cl)c2)o1 (stereo unspecified)	·	-2%	0%	-1%	·	-2%
O=C(CN(c1ccc(Cl)c(C(F)(F)F)c1)S(=O)(=O)c1ccccc1)N1CCc2ccccc2C1	-27%	·	-5%	·	·	·
CC(OC(=O)CN1C(=O)c2ccccc2C1=O)C(=O)NC1CCCCC1C (stereo unspecified)	·	-1%	1%	-5%	·	0%
CCc1ccc(-c2csc(NC(=O)Oc3ccccc3)n2)cc1	·	?	6µM*	?	·	?
SMILES	SMN2 splice up	Rab9 prom act	FLuc counter	NPC1 prom act	KinaseGlo FLuc	ELG1 genotox
CCOC(=O)c1cnn(-c2ccc(C(=O)Nc3ccc(C(C)=O)cc3)cc2)c1N	·	·	-2%	·	·	·
COc1ccc(N(CC(=O)NCCC2=CCCCC2)S(=O)(=O)c2ccc(C)cc2)cc1	-9%	1%	-2%	1%	-1%	1%
CC1CCN(c2nc3ccccc3nc2N2CCC(C)CC2)CC1	4%	·	3%	·	-1%	·
COc1cc(/C=N/NC(=O)c2ccc3c(c2)OCO3)ccc1O	·	18%	17µM*	17%	·	?
Cc1cccc(C(=O)Oc2ccc(/C=N/O)cc2)c1	1%	15%	7.6µM*	26%	-2%	?
COC(=O)N/N=C1\CCCc2ccccc21	18%	1%	1%	1%	-1%	0%
COC(=O)c1ccccc1NC(=O)c1ccc(CN2CC(=O)N3CCCCC3C2=O)cc1 (stereo unspecified)	·	·	3%	·	·	·
O=C(Nc1cnc2ccccc2c1)C1COc2ccccc2O1 (stereo unspecified)	-6%	4µM*	13µM*	25%	-5%	?
CCNC(=O)C(=O)NCC1CCCN1S(=O)(=O)c1cccs1 (stereo unspecified)	·	1%	0%	0%	·	0%
Cc1ccc(NC(=O)c2ccc(OC(=O)COc3ccc(Cl)cc3C)cc2)cc1	13µM*	3.5µM*	?	4µM*	-4%	?
Oc1ccc(-c2csc(NCc3ccco3)n2)cc1	25%	28%	11µM*	26%	-4%	18µM*
Cc1cc(NC(=O)c2ccc(C)c(C)c2)no1	·	2.8µM*	24µM*	3.5µM*	·	?
COC(=O)Cc1ccc2sc(-c3ccccc3)nc2c1	1.6µM*	2.5µM*	0.67µM*	1.6µM*	13µM*	2.6µM*
O=C(Nc1nnc(-c2ccccc2)s1)c1ccccc1O	·	2.5µM*	4.3µM*	1.8µM*	·	2%
CC(C)N(C(=O)[C@H]1CC(CC(=O)NCCc2ccccn2)C(=O)N2CCc3c([nH]c4ccccc34)[C@]12C)C(C)C (stereo partly specified)	·	·	·	·	·	0%
CCCCCCn1c(=O)[nH]c2nc3cc(N)ccc3nc2c1=O	·	12%	-2%	-2%	·	-1%
COc1cccc(-c2nc(-c3ccncc3)no2)c1	·	1.4µM*	5.4µM*	2.8µM*	·	?
COc1ccc(-c2cc(C(=O)Nc3ccc(C)c(N)c3)c3ccccc3n2)cc1	·	15%	5.4µM*	23%	·	5%
Nc1c(-c2ccc(Cl)cc2)nnn1-c1ccccc1	·	2.2µM*	?	3.2µM*	-12%	?
Cc1nn(S(=O)(=O)c2ccc(C(C)C)cc2)c(C)c1S(=O)(=O)N1CCCCC1	·	·	-18%	·	·	·
CCOc1ccc(S(=O)(=O)N2CN(c3cccc(C(C)=O)c3)c3nc4ccccc4nc32)cc1	·	·	·	·	·	0%
O=c1c2c(-c3ccccc3)csc2ncn1/N=C/c1c2ccccc2cc2ccccc12	-15%	3%	-1%	-1%	18%	-17%
CN(C(=O)/C=C/c1ccco1)c1ccccc1C(=O)O	·	-9%	-6%	-3%	·	0%
COc1ccc(NC(=O)CSc2nc3[nH]ncc3c(=O)[nH]2)c(OC)c1	·	-3%	-2%	0%	·	-12%
